From PubChem BioAssay AID1159580 (chemical genetic matrix, 2015)
“And” between values parts separate entries of the source, which are not always exact repeats. Equal entries are not always repeated. Screen size: about 5,500 compounds; about 2,000 (36%) were called active. Inconclusive results (about 18%) are left out. Rule as the data show it: active = normalized growth mostly below about 0.91 (no sharp cut-off); inconclusive = no clear call, values can overlap the other calls; inactive = mostly above about 0.92. The list shows a part of the results.

Experiment: chemical genetic growth profiling, strain panel (AID 1159580);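 also: tested at 20 µM; growth read once vehicle control cultures reached saturation at 30 °C; 1 = growth at the plate median or of vehicle wells; lower values mean less growth of the strain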
Conditions: S. cerevisiae deletion strains, growth OD

Measured: normalized growth

CC12CC3CC(C)(C1)CC(N)(C3)C2
inactive: locus YAL013W, strain DEP1, hits give low values 1 and 0.983 | locus YAL021C, strain ccr4, hits give low values 1 | locus YAL026C, strain drs2, hits give low values 0.99 | locus YAL030W, strain snc1, hits give low values 0.976 | locus YAL040C, strain CLN3, hits give low values 1.06 | locus YBL061C, strain skt5, hits give low values 0.977 | locus YBR009C, strain hhf1, hits give low values 0.993 | locus YBR021W, strain FUR4, hits give low values 1.02 | locus YBR023C, strain chs3, hits give low values 0.985 | locus YBR171W, strain sec66, hits give low values 0.98 | locus YBR229C, strain ROT2, hits give low values 0.997 | locus YBR231C, strain swc5, hits give low values 0.963 | locus YBR279W, strain paf1, hits give low values 0.981 | locus YCL011C, strain gbp2, hits give low values 1.01 | locus YCL016C, strain dcc1, hits give low values 1.01 | locus YCL029C, strain bik1, hits give low values 1.02 | locus YCL061C, strain MRC1 (second series), hits give low values 0.994 | locus YCL061C, strain MRC1, hits give low values 0.989 | locus YCL069W, strain vba3, hits give low values 0.992 | locus YCR088W, strain abp1, hits give low values 0.982 | locus YDL005C, strain med2, hits give low values 0.988 | locus YDL035C, strain GPR1, hits give low values 0.999 | locus YDL040C, strain nat1, hits give low values 0.986 | locus YDL074C, strain BRE1, hits give low values 1.03 | locus YDL101C, strain DUN1, hits give low values 1.02 | locus YDL134C, strain PPH21, hits give low values 1 | locus YDL185W, strain tfp1, hits give low values 1.01 | locus YDL192W, strain arf1, hits give low values 1.01 | locus YDR001C, strain nth1, hits give low values 0.999 | locus YDR069C, strain doa4, hits give low values 0.983 | locus YDR101C, strain arx1, hits give low values 1.01 | locus YDR137W, strain rgp1, hits give low values 1.01 | locus YDR150W, strain NUM1, hits give low values 0.996 and 1 | locus YDR159W, strain sac3, hits give low values 0.962 | locus YDR162C, strain NBP2, hits give low values 1.01 | locus YDR195W, strain ref2 0.94 | locus YDR297W, strain sur2, hits give low values 0.988 | locus YDR318W, strain mcm21, hits give low values 1.02 | locus YDR334W, strain swr1, hits give low values 1.01 | locus YDR335W, strain msn5, hits give low values 0.986 | locus YDR363W, strain ESC2, hits give low values 0.959 | locus YDR388W, hits give low values 1.01 | locus YDR392W, strain spt3, hits give low values 0.993 | locus YDR502C, strain sam2, hits give low values 1.01 | locus YEL003W, strain gim4, hits give low values 0.986 | locus YEL037C, strain rad23, hits give low values 0.981 | locus YEL061C, strain CIN8 (second series), hits give low values 0.971 | locus YEL061C, strain CIN8, hits give low values 1 | locus YER002W, strain NOP16, hits give low values 1.02 | locus YER015W, strain faa2, hits give low values 0.998 | locus YER016W, strain bim1, hits give low values 0.979 | locus YER110C, hits give low values 1 | locus YER111C, strain swi4, hits give low values 0.983 | locus YER155C, strain BEM2 (second series), hits give low values 0.989 | locus YER155C, strain BEM2, hits give low values 1.01 | locus YER167W, strain BCK2, hits give low values 1.01 | locus YFR010W, strain ubp6, hits give low values 0.988 | locus YGL078C, strain dbp3, hits give low values 0.999 | locus YGL086W, strain mad1, hits give low values 0.988 | locus YGL167C, strain pmr1, hits give low values 1.01 | locus YGL173C, strain kem1, hits give low values 0.957 | locus YGL227W, strain vid30, hits give low values 0.994 | locus YGL240W, strain doc1, hits give low values 0.966 | locus YGL248W, strain PDE1, hits give low values 0.999 | locus YGL253W, strain hxk2, hits give low values 0.977 | locus YGR078C, strain PAC10, hits give low values 1.02 and 0.97 | locus YGR135W, strain pre9, hits give low values 1.01 | locus YGR229C, strain SMI1, hits give low values 1.02 | locus YGR252W, strain gcn5, hits give low values 0.968 | locus YHR013C, strain ard1, hits give low values 0.983 | locus YHR027C, strain rpn1, hits give low values 0.995 | locus YHR030C, strain SLT2, hits give low values 1.01 and 0.993 | locus YHR079C, strain IRE1 (second series), hits give low values 1.01 | locus YHR079C, strain IRE1, hits give low values 0.965 | locus YHR094C, strain hxt1, hits give low values 1.01 | locus YHR129C, strain ARP1, hits give low values 1.02 | locus YHR142W, strain chs7, hits give low values 0.963 | locus YHR200W, strain rpn10, hits give low values 1 | locus YIL066C, strain RNR3, hits give low values 1.01 | locus YIL073C, strain SPO22, hits give low values 1.09 | locus YIL125W, strain kgd1, hits give low values 1 | locus YIR030C, strain dcg1, hits give low values 1.01 | locus YJL092W, strain hpr5, hits give low values 0.983 | locus YJL095W, strain BCK1 (second series), hits give low values 0.985 | locus YJL095W, strain BCK1, hits give low values 1.04 and 1 | locus YJL115W, strain asf1, hits give low values 0.976 | locus YJL129C, strain trk1, hits give low values 0.958 | locus YJL134W, strain LCB3, hits give low values 0.999 | locus YJL154C, strain vps35, hits give low values 0.972 | locus YJL164C, strain tpk1, hits give low values 1.01 | locus YJL166W, strain qcr8, hits give low values 0.984 | locus YJL168C, strain set2, hits give low values 1 | locus YJL187C, strain SWE1 (second series), hits give low values 1.02 | locus YJL187C, strain SWE1, hits give low values 0.992 | locus YJR043C, strain POL32, hits give low values 1.01 | locus YJR066W, strain TOR1, hits give low values 0.923
